Sampled rows, rich in hits. Any-hit rate of the full collection: about 22%.
Shiga toxin inh: Shiga toxin inhibition. Vero cells, Shiga toxin protein synthesis inhibition reporter. inhibition, % at 38.7 µM. 9.2% of 290,000 active; in the data active means inhibition mostly above about 28%, no sharp cut-off; inactive means mostly below about 43%; further: 0% is about no effect
CHX counter: counter-screen hit for Shiga toxin inhibitors, cycloheximide; cell reporter, cycloheximide protein synthesis inhibition counterscreen; max response, %; 12% of 300,000 active; AID 2314; in the data active means max response mostly above about 13%, no sharp cut-off; inactive means mostly below about 14%; further: read at 38.3 µM for the half of the compounds with a filed dose; 0% is about no effect
Pf growth 96h: P. falciparum growth inhibition at 96 hours | Potency, µM (top dose mostly 28.7 µM), inactives show at the top dose activity change, negative = inhibition, usual class: inhibitors | 6.9% of 320,000 active | P. falciparum luciferase reporter growth, 96 h; further: potency means the concentration at half of the fitted maximal effect; on the % scale 0 is the no-effect control and ±100 the full control effect
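Compounds incubated with erythrocytes infected by luciferase-expressing P. falciparum (2% hematocrit, 0.05% parasitemia final) for 96 hours, 37 C in 5% CO2. Growth inhibition scored as decreased luciferase luminescence.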
LmPK inhibitor: LmPK (Leishmania mexicana) enzyme inhibition; purified LmPK, Kinase-Glo ATP luminescence, 1 h; Potency, µM (top dose mostly 57.5 µM), for the others: at the top dose activity change, negative = inhibition, most hits filed as inhibitors; 0.37% of 290,000 active; AID 1721; further: potency means the concentration at half of the fitted maximal effect; on the % scale 0 is the no-effect control and ±100 the full control effect
Target sequence (Q27686 whole entry, looked up): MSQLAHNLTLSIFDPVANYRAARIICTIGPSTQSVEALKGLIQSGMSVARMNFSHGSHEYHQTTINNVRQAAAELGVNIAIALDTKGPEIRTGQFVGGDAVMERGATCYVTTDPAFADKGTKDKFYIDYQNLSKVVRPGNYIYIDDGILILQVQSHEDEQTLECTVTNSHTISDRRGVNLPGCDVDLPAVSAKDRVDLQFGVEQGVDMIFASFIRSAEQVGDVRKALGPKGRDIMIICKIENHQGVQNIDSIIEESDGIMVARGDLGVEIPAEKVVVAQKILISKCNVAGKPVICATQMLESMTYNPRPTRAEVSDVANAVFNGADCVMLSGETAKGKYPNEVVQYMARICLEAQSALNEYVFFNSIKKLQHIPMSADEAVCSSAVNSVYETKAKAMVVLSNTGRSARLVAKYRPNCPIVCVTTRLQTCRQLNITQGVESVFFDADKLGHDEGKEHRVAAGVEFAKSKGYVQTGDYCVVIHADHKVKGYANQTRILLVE
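Kinase-Glo luminescence read after 1 h RT reaction of 0.1 nM LmPK with 0.5 mM PEP and 0.1 mM ADP. Activity scaled between uninhibited and enzyme-free controls.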
Pf growth 48h: inhibits P. falciparum growth in the first generation, 48 h; Potency, µM (series often up to 28.7 µM), for the others: at the highest dose activity change, negative = inhibition, most hits filed as inhibitors; P. falciparum luciferase growth in erythrocytes, 48 h; AID 504832; 5.9% of 310,000 active; further: potency means the concentration at half of the fitted maximal effect; on the % scale 0 is the no-effect control and ±100 the full control effect
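Compounds are pin-transferred into medium, infected erythrocytes (2% hematocrit, 0.1% parasitemia final) are added, and plates sit one parasite generation at 37 C in 5% CO2. Detection reagent is then added and luminescence measured.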
* = called active by the depositor; i = inactive; ? = inconclusive; / = not tested or not shown; [ ] = dose if it differs, or a comment. Unless noted, the call rests on the fitted dose curve; in most records, active means well fitted inhibition curve with a large enough effect; inconclusive means small, poorly fitted or top-dose-only effect, or another doubt; inactive means no such curve, though single readings can be large or run the other way.

SMILES	Shiga toxin inh	CHX counter	Pf growth 96h	LmPK inhibitor	Pf growth 48h
CCCCN(CC)S(=O)(=O)c1ccccc1	-14.4	-3.9	11.5%	4.5%	/
CCCCn1c(=O)[nH]c2nc3cc(NC(C)=O)ccc3nc2c1=O	4.7	6.6	2.3%	1.1%	14.7µM*
CC(=O)C(O)C(c1ccccc1)c1c(O)c2ccccc2oc1=O (stereo not given)	-5.2	-9.3	/	/	/
CCOc1ccc(C(=O)NCC(=O)NCC(c2ccco2)N2CCCCC2)cc1 (stereo not given)	/	/	49.0%	/	19.0%
CCOC(=O)C(C)Sc1ncc(OC)c(Sc2ccc(Cl)cc2)n1 (stereo not given)	0.8	6.5	28.8%	-1.2%	36.8%
O=C(CSc1nnc(CNC(=O)c2c(F)cccc2Cl)o1)c1ccccc1	5.7	-3.0	9.28µM*	3.1%	-7.1%
C/C(=N\NC(=O)c1cccc(Br)c1)c1ccccn1	87.4*	26.6*	-6.5%	1.8%	0.738µM*
CSCCC(NS(=O)(=O)c1ccc(Br)cc1)C(=O)OCC(=O)NC1CC1 (stereo not given)	2.2	7.0	?	1.2%	7.9%
c1ccc2c(c1)Nc1ccncc1S2	-1.7	15.5	?	-4.4%	14.7µM*
CC(=O)c1ccc(OCCOc2ccc(Cl)c3cccnc23)cc1	16.6	7.5	-26.2%	3.6%	17.4%
O=C(Nc1ccccc1O)c1ccc(NC(=O)C2CC2)cc1	82.7*	38.6*	55.4%	-7.5%	2.08µM*
O=C(Nc1ccc(N2CCOCC2)cc1N1CCOCC1)c1cccs1	-3.2	7.2	31.5%	0.5%	/
COc1ccc(S(=O)(=O)n2nc(OC(=O)c3ccc(C)cc3)cc2N)cc1	56.0	27.4*	/	1.0%	-4.5%
C/C(CC(=O)Nc1cccc(C(F)(F)F)c1)=N\NC(=O)C1CCCCC1	54.8	26.7*	8.6%	3.1%	27.3%
COc1ccc(CC(=O)NCc2cccs2)cc1	15.9	5.6	/	-7.1%	19.9%
COc1ccccc1CNC(=O)Cn1nc(C(F)(F)F)cc1C	/	/	14.7µM*	/	11.7µM*
N#Cc1ccc(C23CC4(C2)[C@H](CN(CC2CCCCC2)[C@@H]4c2ccccc2)C3c2ccccc2)cc1 (stereo not given in full)	-9.7	-3.4	11.7µM*	0.0%	?
CN(C)CCn1c2ccccc2c2nc3ccc([N+](=O)[O-])cc3cc21	38.9*	15.7*	?	0.8%	1.85µM*
COc1ccc(Oc2nc(-c3ccccn3)ncc2OC)cc1	-17.8	8.7	?	-6.9%	0.0%
Cc1ccc(OCC(=O)Nc2cccnc2Cl)cc1C	58.4*	17.8*	19.7%	-0.9%	36.1%
Cc1ccc(S(=O)(=O)n2nc(OC(=O)c3ccccc3F)cc2N)cc1	-9.8	-1.8	11.7µM*	10.8%	9.9%
COc1ccc(NC(=O)/C(C#N)=C/c2cccnc2)c(OC)c1	-11.0	-2.8	1.04µM*	2.2%	-20.3%
Cc1nn2c3ccccc3nc2c2ccccc12	13.3	7.4	47.1%	6.8%	/
Cc1nc(S(=O)(=O)c2ccc(Cl)cc2)c(N(C)C)o1	-4.9	11.4	58.3%	6.8%	32.1%
CCC1(c2ccc(F)cc2)NC(=O)N(CC(=O)c2cc(C)n(C3CC3)c2C)C1=O (stereo not given)	/	/	?	/	14.7µM*
SMILES	Shiga toxin inh	CHX counter	Pf growth 96h	LmPK inhibitor	Pf growth 48h
S=C(N/N=C/c1ccc2ncccc2c1)Nc1cccnc1	66.0	22.8*	-4.1%	-0.8%	-20.0%
O=C(COC(=O)c1ccccc1NCCO)Nc1cccc(S(=O)(=O)NC2=NCCCCC2)c1	/	/	?	/	-6.3%
CCCc1cc(=O)[nH]c(SCC(=O)Nc2ncc(S(=O)(=O)c3ccc([N+](=O)[O-])cc3)s2)n1	-4.0	-1.8	?	4.2%	23.4%
COC(=O)c1cc(S(=O)(=O)C(C)C)c(S(C)=O)s1 (stereo not given)	26.6	13.7*	?	1.8%	?
CCOc1ccc(/C=N/N2C(C)CCCC2C)cc1OC (stereo not given)	12.0	-2.3	10.4µM*	1.9%	/
O=C(O)c1ccc(Br)cn1	22.1	-4.1	1.5%	3.9%	-6.6%
C=C(C)CNC(=S)N/N=C/c1ccc([N+](=O)[O-])cc1	-3.9	8.1	14.5%	6.5%	11.7µM*
COc1ccc(N2C(C(C)=O)=NN(c3ccccc3)C2c2cccs2)cc1 (stereo not given)	-15.9	-2.0	11.7µM*	-0.4%	/
O=C(NCCN1CCOCC1)c1cnn2c(-c3ccccc3)cc(-c3ccccc3)nc12	-26.9	-2.6	10.4µM*	1.3%	?
O=C(OCCN1CCCCC1)C1(c2ccccc2)CCCC1	-4.3	6.1	i	5.7%	0.0%
Cc1ccc(NC2CCCN(C(=O)CCC(=O)c3ccccc3)C2)cc1C (stereo not given)	18.9	9.0	0.3%	-14.0%	?
N#Cc1c(NC(=O)COC(=O)C2CC3C=CC2C3)oc(-c2ccccc2)c1-c1ccccc1 (stereo not given)	-4.4	4.3	9.28µM*	0.6%	-87.7%
CC(C)(c1cc(Br)c(O)c(Br)c1)c1cc(Br)c(O)c(Br)c1	/	/	?	/	5.0%
Cc1ccc(N(CC(O)CN2CCCCC2)S(=O)(=O)c2ccccc2)cc1 (stereo not given)	-5.0	15.9	23.5%	-1.4%	-13.8%
CC1(c2ccc(OC(F)F)cc2)NC(=O)N(CC(=O)Nc2cccnc2Cl)C1=O (stereo not given)	/	/	?	/	-8.1%
O=C(Nc1cc(Br)c(O)c(Br)c1)c1cccc(NC(=O)c2ccco2)c1	/	-3.8	7.38µM*	2.7%	?
N#C/C(=C\c1ccncc1)C(=O)Nc1ccc(C(=O)O)cc1	-6.4	-5.2	4.3%	-0.6%	0.2%
CCn1nc(C(=O)OCC(=O)c2c[nH]c3ccccc23)c2ccccc2c1=O	-10.4	-0.8	7.38µM*	4.4%	4.65µM*
CCN(C(=O)COC(=O)COc1ccc(Cl)c(C)c1)C1CCS(=O)(=O)C1 (stereo not given)	/	/	5.1%	/	?
O=C(NOC(=O)c1ccccc1Cl)c1cccs1	-3.3	-1.4	/	-9.6%	7.0%
Cc1cc(=O)oc2c(C)c(OC3CCCCC3=O)ccc12 (stereo not given)	17.1	0.8	-9.6%	-1.0%	/
COc1cnc(-c2ccccn2)nc1N(C)C	11.1	-0.5	2.33µM*	1.4%	4.15µM*
COC(=O)c1ccc(CSc2nnc(C)n2N)o1	-10.7	4.1	51.2%	2.8%	-14.6%
O=C(OCCN1CCCCC1)c1ccccc1Br	39.6	35.4*	48.2%	3.1%	-13.0%[0.00184 µM]
COc1ccc(COc2cc(-c3cccc(OC)c3)nc3ccc(NC(=O)c4ccc(Cl)cc4)cc23)cc1	29.6	1.9	3.7µM*	7.9%	2.08µM*
CCOc1ccccc1NC(=O)Nc1cccc(NC(C)=O)c1	16.5	-1.1	?	0.5%	-11.4%
CC[C@]12C=CCN3CCC4(c5cc(Br)c(OC)cc5N(C)C4[C@@](O)(C(=O)OC)[C@@H]1OC(C)=O)C32 (stereo not given in full)	-10.5	-3.3	?	-2.3%	?
CN(C)c1ccc(NC(=O)CCN2C(=O)c3cccc([N+](=O)[O-])c3C2=O)cc1	22.9	15.5*	11.7µM*	-1.8%	49.9%
